These results are taken from PubChem BioAssay (NCI).

SMILES strings stand for the structures. This is part of a sample that, as a whole, favours compounds with a hit. Of some 79,000 tested, about 15% had one in any assay. Values without a mark were called inactive. The source made the active and inactive calls. Rule as the data show it: active = growth inhibition above about 70%; inactive = the rest.

Assay [1] can be described thus: NCI Yeast Anticancer Drug Screen. Data for the rad50 strain (AID 155).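 Also: 0% = growth of vehicle-only cultures of the same strain.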 The following applies: S. cerevisiae rad50 strain growth inhibition, stronger effect = higher value. In a few lines: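 Genetically altered yeast (DNA repair pathway); compound treatment; growth inhibition vs vehicle ctrl.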
Assay [2] in a line: NCI Yeast Anticancer Drug Screen. Data for the mec2-1 strain (AID 157). The following applies: S. cerevisiae mec2-1 strain, stronger effect = higher value. In a few lines: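 Cells of the genetically defined mec2-1 yeast strain are incubated with test compound. Inhibition of growth is calculated against vehicle-treated controls.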
Assay [3] is described as follows: NCI Yeast Anticancer Drug Screen. Data for the sgs1 mgt1 strain (AID 161).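 Also: 0% = growth of cultures given vehicle only.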 The conditions noted are these: S. cerevisiae sgs1 mgt1 strain, stronger effect = higher value. An outline of the steps: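 Genetically altered yeast, compound exposure, growth inhibition relative to vehicle.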
Assay [4] can be described thus: NCI Yeast Anticancer Drug Screen. Data for the cln2 rad14 strain (AID 165).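 Also: 0% = growth equal to vehicle treated cultures.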 The following applies: S. cerevisiae cln2 rad14 strain, stronger effect = higher value. In a few lines:
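The screen exposed genetically defined yeast (cln2 rad14) to test compounds and scored growth inhibition relative to vehicle-treated controls.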

The nature of assay [5]: NCI Yeast Anticancer Drug Screen. Data for the bub3 strain (AID 167). The following applies: S. cerevisiae bub3 mutant strain, stronger effect = higher value. In a few lines: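 Yeast carrying a defined mutation is treated with each compound, and growth is compared with that of vehicle-exposed cells to give inhibition.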
A short description of assay [6]: NCI Yeast Anticancer Drug Screen. Data for the mlh1 rad18 strain (AID 175). The conditions noted are these: S. cerevisiae mlh1 rad18 strain growth inhibition, stronger effect = higher value. In a few lines:
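Compound-treated yeast growth, normalised to vehicle controls. Strain bears defined DNA repair mutations.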

The mark [7] stands for this setting: at 5.0 µM (retest, dose inferred, filed as 0.5).
Where [8] appears, read: at 50.0 µM (retest, dose inferred, filed as 5.0).

Take `Nc1ccc(S(=O)(=O)NCc2nccs2)cc1`: the growth inhibition is -5% in assay [1] (setting [7]); 81% (active) in assay [1] (setting [8]); 17.9% in assay [1] (at 50.0 µM); 14% in assay [2] (setting [7]); 58% in assay [2] (setting [8]); 50% in assay [2] (at 50.0 µM). The growth inhibition was 2% in assay [3] (setting [7]); 53% in assay [3] (setting [8]); 28.4% in assay [3] (at 50.0 µM); -7% in assay [4] (setting [7]); 60% in assay [4] (setting [8]); 47.4% in assay [4] (at 50.0 µM). Moreover, the growth inhibition is 37% in assay [5] (setting [7]); 80% (active) in assay [5] (setting [8]); 31.7% in assay [5] (at 50.0 µM); 11% in assay [6] (setting [7]); 87% (active) in assay [6] (setting [8]); 70.5% (active) in assay [6] (at 50.0 µM).

For the compound `COc1ccccc1NC(=S)N/N=C(/C)c1ccccn1`, the growth inhibition in assay [1] (setting [7]) is 22%; in assay [1] (setting [8]) it was 78% (active); in assay [1] (at 50.0 µM), -30.1%; in assay [2] (setting [7]), 22%; in assay [2] (setting [8]), 66%; in assay [2] (at 50.0 µM) it was -8.7%. For the same compound, the growth inhibition in assay [3] (setting [7]) was 34%; in assay [3] (setting [8]) it was 61%; in assay [3] (at 50.0 µM), 18.4%; in assay [4] (setting [7]), 32%; in assay [4] (setting [8]), 56%; in assay [4] (at 50.0 µM), -3.95%. Moreover, the growth inhibition in assay [5] (setting [7]) was 54%; in assay [5] (setting [8]), 77% (active); in assay [5] (at 50.0 µM) it was 13.5%; in assay [6] (setting [7]), 13%; in assay [6] (setting [8]) it was 64%; in assay [6] (at 50.0 µM), -2.3%.

On to `C=C(Br)COc1ccc2c(C)cc(=O)oc2c1`, for which the growth inhibition in assay [1] (setting [7]) is 38%; in assay [1] (setting [8]), 39%; in assay [1] (at 50.0 µM), 67.5%; in assay [2] (setting [7]) it was 35%; in assay [2] (setting [8]), 32%; in assay [2] (at 50.0 µM) it was 25.7%. Also, the growth inhibition is 42% in assay [3] (setting [7]); 47% in assay [3] (setting [8]); 75.2% (active) in assay [3] (at 50.0 µM); 38% in assay [4] (setting [7]); 32% in assay [4] (setting [8]); 36% in assay [4] (at 50.0 µM). For the same compound, the growth inhibition in assay [5] (setting [7]) is 45%; in assay [5] (setting [8]), 43%; in assay [5] (at 50.0 µM), 68.8%; in assay [6] (setting [7]) it was 49%; in assay [6] (setting [8]), 51%; in assay [6] (at 50.0 µM), 49.8%.

On to `CCCCCCCCCCCCCCCCCC[n+]1cccc(C(=O)N2CCOCC2)c1`, for which the growth inhibition in assay [1] (setting [7]) is 91% (active); in assay [1] (setting [8]), 99% (active); in assay [1] (at 50.0 µM), 99.8% (active); in assay [2] (setting [7]), 86% (active); in assay [2] (setting [8]), 100% (active); in assay [2] (at 50.0 µM), 99.8% (active). The growth inhibition in assay [3] (setting [7]) is 99% (active); in assay [3] (setting [8]) it was 100% (active); in assay [3] (at 50.0 µM), 99.8% (active); in assay [4] (setting [7]), 60%; in assay [4] (setting [8]), 99% (active); in assay [4] (at 50.0 µM) it was 99.3% (active). Besides, the growth inhibition in assay [5] (setting [7]) was 86% (active); in assay [5] (setting [8]) it was 99% (active); in assay [5] (at 50.0 µM) it was 99.7% (active); in assay [6] (setting [7]), 97% (active); in assay [6] (setting [8]) it was 100% (active); in assay [6] (at 50.0 µM) it was 99.8% (active).

For the compound `O=C1c2ccc3ccccc3c2CCC1[n+]1ccc2ccccc2c1` (stereo not given), the growth inhibition was 1% in assay [1] (setting [7]); 57% in assay [1] (setting [8]); 53.4% in assay [1] (at 50.0 µM); 11% in assay [2] (setting [7]); 76% (active) in assay [2] (setting [8]); 77.3% (active) in assay [2] (at 50.0 µM). In addition, the growth inhibition was 7% in assay [3] (setting [7]); 79% (active) in assay [3] (setting [8]); 70.7% (active) in assay [3] (at 50.0 µM); -5% in assay [4] (setting [7]); 29% in assay [4] (setting [8]); 83.6% (active) in assay [4] (at 50.0 µM). Moreover, the growth inhibition in assay [5] (setting [7]) is -4%; in assay [5] (setting [8]), 63%; in assay [5] (at 50.0 µM), 71% (active); in assay [6] (setting [7]), 15%; in assay [6] (setting [8]), 85% (active); in assay [6] (at 50.0 µM), 69.5%.

Turning to `COc1ccccc1NC(=O)CC(=O)N1N=C(c2ccccc2)C(N=Nc2ccc(Cl)cc2)C1=O` (stereo not given), the growth inhibition was 20% in assay [1] (setting [7]); 20% in assay [1] (setting [8]); -5.1% in assay [1] (at 50.0 µM); 21% in assay [2] (setting [7]); 21% in assay [2] (setting [8]); 0.6% in assay [2] (at 50.0 µM). Moreover, the growth inhibition in assay [3] (setting [7]) was 25%; in assay [3] (setting [8]) it was 25%; in assay [3] (at 50.0 µM) it was -2%; in assay [4] (setting [7]), 12%; in assay [4] (setting [8]), 12%; in assay [4] (at 50.0 µM) it was -41.2%. Further, the growth inhibition in assay [5] (setting [7]) was 15%; in assay [5] (setting [8]), 15%; in assay [5] (at 50.0 µM), 1%; in assay [6] (setting [7]), 6%; in assay [6] (setting [8]), 6%; in assay [6] (at 50.0 µM), -8.05%.

In the case of `O=C1Nc2c(ccc(Cl)c2I)C1=O`, the growth inhibition was -28% in assay [1] (setting [7]); 97% (active) in assay [1] (setting [8]); 92.2% (active) in assay [1] (at 50.0 µM); -3% in assay [2] (setting [7]); 99% (active) in assay [2] (setting [8]); 94.3% (active) in assay [2] (at 50.0 µM). Also, the growth inhibition in assay [3] (setting [7]) is -13%; in assay [3] (setting [8]), 70% (active); in assay [3] (at 50.0 µM), 92.3% (active); in assay [4] (setting [7]), 9%; in assay [4] (setting [8]), 98% (active); in assay [4] (at 50.0 µM), 91.2% (active). In addition, the growth inhibition in assay [5] (setting [7]) was -5%; in assay [5] (setting [8]), 98% (active); in assay [5] (at 50.0 µM), 91.6% (active); in assay [6] (setting [7]), -27%; in assay [6] (setting [8]) it was 99% (active); in assay [6] (at 50.0 µM) it was 91.7% (active).

Regarding `OC(CCN1CCOCC1)(c1cccc(Cl)c1)C1CCCCC1` (stereo not given), the growth inhibition is 3% in assay [1] (setting [7]); 45% in assay [1] (setting [8]); 72.1% (active) in assay [1] (at 50.0 µM); 1% in assay [2] (setting [7]); 19% in assay [2] (setting [8]); -0.6% in assay [2] (at 50.0 µM). For the same compound, the growth inhibition is 0% in assay [3] (setting [7]); 73% (active) in assay [3] (setting [8]); 45.7% in assay [3] (at 50.0 µM); 2% in assay [4] (setting [7]); 40% in assay [4] (setting [8]); -26.9% in assay [4] (at 50.0 µM). Moreover, the growth inhibition is 2% in assay [5] (setting [7]); 68% in assay [5] (setting [8]); 75.4% (active) in assay [5] (at 50.0 µM); 2% in assay [6] (setting [7]); 58% in assay [6] (setting [8]); 40.8% in assay [6] (at 50.0 µM).

Regarding `COC(=O)c1nc(NC#N)[nH]c(=O)c1CCCCCc1cnc(NC#N)nc1`, the growth inhibition in assay [1] (setting [7]) was -3%; in assay [1] (setting [8]), 1%; in assay [1] (at 50.0 µM) it was -2.4%; in assay [2] (setting [7]) it was -2%; in assay [2] (setting [8]) it was -2%; in assay [2] (at 50.0 µM), 4.05%. Moreover, the growth inhibition in assay [3] (setting [7]) was -1%; in assay [3] (setting [8]) it was 4%; in assay [3] (at 50.0 µM) it was -3.25%; in assay [4] (setting [7]), -4%; in assay [4] (setting [8]) it was 1%; in assay [4] (at 50.0 µM) it was 7%. The growth inhibition is 0% in assay [5] (setting [7]); -1% in assay [5] (setting [8]); -0.4% in assay [5] (at 50.0 µM); 0% in assay [6] (setting [7]); -2% in assay [6] (setting [8]); -6.1% in assay [6] (at 50.0 µM).

For the compound `Cc1ccc(C(C)(C)c2ccc(C(=O)O)cc2)cc1`, the growth inhibition in assay [1] (setting [7]) was -4%; in assay [1] (setting [8]), -14%; in assay [1] (at 50.0 µM), 25.1%; in assay [2] (setting [7]) it was 3%; in assay [2] (setting [8]), 4%; in assay [2] (at 50.0 µM), 10.2%. The growth inhibition is -3% in assay [3] (setting [7]); 0% in assay [3] (setting [8]); 42.5% in assay [3] (at 50.0 µM); 1% in assay [4] (setting [7]); -10% in assay [4] (setting [8]); -12.7% in assay [4] (at 50.0 µM). Moreover, the growth inhibition in assay [5] (setting [7]) is -6%; in assay [5] (setting [8]), -8%; in assay [5] (at 50.0 µM), -2.5%; in assay [6] (setting [7]) it was 1%; in assay [6] (setting [8]) it was -7%; in assay [6] (at 50.0 µM) it was 8.9%.
